# Measured values taken from PubChem BioAssay AID434927 (Sanford-Burnham Center for Chemical Genomics, 2010).
# Unmarked numbers belong to inactive results. Active and inactive are the calls of the source.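 Rule for the calls: active = inhibition above about 23% in any of six single-dose repeats (limit read from the data); inactive = the rest.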
# Biological target: Intestinal-type alkaline phosphatase (Homo sapiens) (UniProt P09923)
# Experiment: suppression of intestinal alkaline phosphatase activity – biochemical, luminescence, single concentration, uHTS hits, confirmation (AID 434927);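 note: plate controls were DMSO wells with enzyme for no effect and wells lacking enzyme for full effect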
# Conditions: purified human IAP, CDP-Star luminescence, 30 min; at 8.3 µM; hits give high values
# Chain of Intestinal-type alkaline phosphatase (Homo sapiens) (P09923 whole entry, looked up): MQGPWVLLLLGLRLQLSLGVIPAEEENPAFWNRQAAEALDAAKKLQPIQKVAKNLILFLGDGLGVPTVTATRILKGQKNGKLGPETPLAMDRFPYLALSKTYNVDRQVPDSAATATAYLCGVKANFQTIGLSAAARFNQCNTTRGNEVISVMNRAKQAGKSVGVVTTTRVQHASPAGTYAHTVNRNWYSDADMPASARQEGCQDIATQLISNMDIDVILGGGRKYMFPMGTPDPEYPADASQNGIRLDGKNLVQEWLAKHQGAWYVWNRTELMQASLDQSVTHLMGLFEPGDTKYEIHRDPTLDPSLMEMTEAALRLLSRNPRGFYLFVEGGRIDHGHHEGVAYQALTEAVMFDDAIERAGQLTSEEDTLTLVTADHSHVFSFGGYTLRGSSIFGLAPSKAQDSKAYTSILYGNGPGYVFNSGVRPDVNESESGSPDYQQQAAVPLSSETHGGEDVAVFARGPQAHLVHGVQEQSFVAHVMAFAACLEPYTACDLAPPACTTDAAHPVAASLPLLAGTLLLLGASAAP
row,SMILES,inhibition
1,CCOc1cccc(OCCOCCOc2ccccc2C(C)=O)c1,-219%
2,O=C(Nc1ccon1)c1nc[nH]c1C(=O)NCc1ccccc1,88.5% (active)
3,O=C(O)c1ccccc1C(=O)Nc1cc(-c2ccccc2)[nH]n1,61.7% (active)
4,Cc1ccccc1CNC(=O)c1ccccc1N,37.2% (active)
5,Cn1nnnc1N=N/C(=N/Nc1ccccc1)c1ccccc1,54.9% (active)
6,C/C(=N/Nc1ccccc1[N+](=O)[O-])c1ccc([N+](=O)[O-])cc1,-233%
7,O=C(COc1ccc(Br)cc1)NCCCn1ccnc1,50.5% (active)
8,O=c1cc(-c2ccccc2)[nH]n1-c1nc2ccccc2[nH]1,-58.4%
9,CCc1nnc(NC(=O)CSc2nnc(C)c(=O)n2N)s1,41.3% (active)
10,O=Nc1[nH]c(=O)c(/C=C(\O)c2ccccc2)nc1NO,-84.9%
11,CCOc1ccc(/C=N/NC(=O)c2[nH]ncc2Br)c(O)c1,-294%
12,N#Cc1cc(Oc2ccccc2)c(-n2nnc3ccccc32)cc1C#N,40.7% (active)
13,O=C(CCN1CCN(Cc2ccccc2)CC1)NNC(=O)Nc1cccc(C(F)(F)F)c1,-0.057%
14,CCOc1cccc(-c2nc(C(N)=O)c3[nH]c(=O)n(-c4cccc(Cl)c4)c3n2)c1O,-74.5%
15,Cc1cc(OCC(=O)Nc2ncn[nH]2)ccc1Cl,-87%
16,Cc1ccc(O)c(-c2cc(C(=O)NCc3ccc4c(c3)OCO4)[nH]n2)c1,19.7% (active)
17,COc1ccccc1CNC(=O)CN(c1ccc(C)cc1)S(=O)(=O)c1c(C)noc1C,32.5% (active)

row,SMILES,inhibition
1,Cc1c(C(=O)N/N=C/c2c(O)ccc3ccccc23)nnn1-c1nonc1N,-86.1%
2,Cc1nc(S/C(=C/c2ccc(-c3ccc(Cl)cc3)o2)C(=O)O)n[nH]1,-88.7%
3,Cc1cc2nc(C3CCN(Cc4nnnn4Cc4cccs4)CC3)[nH]c2cc1C,79.3% (active)
4,C=CCn1c(O)c(N=Nc2ccccc2O)c2ccccc21,36.2% (active)
5,O=C1C2C3C=CC(C3)C2C(=O)N1c1n[nH]c(-c2cccnc2)n1 (stereo not drawn),-82.5%
6,Cc1ccc(-n2ncc3c(NNC(=O)c4ccco4)ncnc32)cc1C,41.4% (active)
7,CC(=O)c1ccc(NC(=O)C2CCCN2S(=O)(=O)c2cccs2)cc1 (stereo not drawn),-85.1%
8,COc1ccc(O)c(/C=N/NC(=S)NCCc2ccccc2)c1,-91.2%
9,CN(C)c1ccc2nc3c(=O)[nH]c(=O)nc-3n(CC(O)C(O)C(O)CO)c2c1 (stereo not drawn),-87.3%
10,O=C(NCCCN1CCOCC1)c1ccc2c(c1)N(Cc1ccc(Cl)cc1)C(=O)c1ccccc1S2=O (stereo not drawn),-47.5%
11,OC1CN=C2Sc3ccccc3N2C1 (stereo not drawn),-100%
12,O=C(CCCCC(=O)NNC(=O)COc1ccccc1)NNC(=O)COc1ccccc1,-88.4%
13,COc1ccccc1CN1CCC(n2nccc2NC(=O)CCCc2ccccc2)CC1,-112%
14,O=C(NNC(=S)NCc1ccco1)c1ccccc1Br,41.4% (active)
15,Cc1cccc(NS(=O)(=O)c2cccc(C(=O)NNC(=O)c3ccccc3O)c2)c1,29.2% (active)
16,CC1Cn2c(nnc2C23CC4CC(CC(C4)C2)C3)S1 (stereo not drawn),95.1% (active)
